Several values for one entry are separate records, joined by “and”; a condition that tells them apart may be missing. Equal entries are not always repeated. Records with an inconclusive call do not appear. Activity calls are given as the source filed them. Calls come from the whole dose curve; as a rule, active = well fitted curve in the direction sought with a large enough effect; inconclusive = small, poorly fitted or top-dose-only effect, or another doubt; inactive = no such curve, though single readings can be large; an effect the other way counts as inactive or inconclusive.
How the values were obtained:
KB-3-1 = assay: Cytotoxic Profiling of Annotated Libraries Using Quantitative High-Throughput Screening (AID 1296008); details: Five cell lines viability, CellTiter-Glo ATP luminescence, 48-72 h; max response: active compounds read low; note: nearly all actives have a fitted effect of over 60% in size; note: potency is the fitted concentration of half-maximal effect; for max response: % is set by controls: 0 for no effect and ±100 for the full control effect
Method in brief: (§1)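 Cells exposed to compounds for 48 or 72 hr at 37 degrees Celsius. Viability read as ATP-coupled luminescence with CellTiter-Glo after 10 min at room temperature.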

NIH3T3 [1] = assay: as above; details: Five cell lines viability, CellTiter-Glo ATP luminescence, 48-72 h; max response: active compounds read low
Method in brief: as §1

NIH3T3 [2] = assay: qHTS assay to identify novel small-molecules to repurpose for Merkel cell carcinoma treatment (AID 1296009); details: MCC and control cell lines, CellTiter-Glo viability, 72 h; at 44.8 µM (top of the series) unless noted; note: nearly all actives have a fitted effect of over 60% in size
Method in brief: (§2)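 Dose-response viability screen; 72 hr exposure at 37 degree celsius; CellTiter-Glo added, 10 min room temperature, luminescence read; RLUs scaled between no-cell and DMSO wells.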

C33A = assay: Primary qHTS to identify gynecologic anti-cancer compounds using libraries of approved drugs and bioactive compounds (AID 1345084); details: Gynecologic cancer cell panel viability, ATPlite luminescence, 48 h; series mostly up to 57.5 µM; note: nearly all actives have a fitted effect of over 55% in size; note: potency is the fitted concentration of half-maximal effect; for activity change, negative = cytotoxicity: % is set by controls: 0 for no effect and ±100 for the full control effect
Method in brief: (§3)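 Cells, 1,000 per well, were allowed to settle for 16 h at 37 C before compound addition. Five concentrations were tested for 48 h, and viability was read by ATPlite luminescence after 15 min at room temperature.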

CAOV3 = assay: as above; details: Gynecologic cancer cell panel viability, ATPlite luminescence, 48 h; series mostly up to 57.5 µM
Method in brief: as §3

Es-2 = assay: as above; details: Gynecologic cancer cell panel viability, ATPlite luminescence, 48 h; series mostly up to 57.5 µM
Method in brief: as §3

HeLa = assay: as above; details: Gynecologic cancer cell panel viability, ATPlite luminescence, 48 h; series mostly up to 57.5 µM
Method in brief: as §3

Hek293T [3] = assay: as above; details: Gynecologic cancer cell panel viability, ATPlite luminescence, 48 h, control line for the selectivity index; series mostly up to 57.5 µM
Method in brief: as §3

OV90 = assay: as above; details: Gynecologic cancer cell panel viability, ATPlite luminescence, 48 h; series mostly up to 57.5 µM
Method in brief: as §3

CASKI = assay: as above; details: Gynecologic cancer cell panel viability, ATPlite luminescence, 48 h; series mostly up to 57.5 µM
Method in brief: as §3

JEG-3 = assay: as above; details: Gynecologic cancer cell panel viability, ATPlite luminescence, 48 h; series mostly up to 57.5 µM
Method in brief: as §3

HEK293T [4] = assay: qHTS assay to identify novel small-molecules to repurpose for Merkel cell carcinoma treatment (AID 1296009); details: MCC and control cell lines, CellTiter-Glo viability, 72 h; at 44.8 µM (top of the series) unless noted; note: nearly all actives have a fitted effect of over 60% in size
Method in brief: as §2

C[C@H]1O[C@@H](O[C@H]2C[C@@H](O)[C@]3(CO)C4C(CC[C@]3(O)C2)[C@@]2(O)CC[C@H](C3=CC(=O)OC3)[C@@]2(C)C[C@H]4O)[C@@H](O)[C@@H](O)[C@H]1O (some centres not stated)
active: Potency (KB-3-1) 432 nM | Potency (C33A) 398 nM | Potency (CAOV3) 562 nM | Potency (Es-2) 355 nM | Potency (HeLa) 562 nM | Potency (Hek293T [3]) 355 nM | Potency (OV90) 1.12 µM
inactive: outcome (NIH3T3 [1]) | outcome (NIH3T3 [2]) inactive [at 17.4 µM]

Cc1cc(C(=O)CN2CCCC2)c(C)n1-c1ccc(F)cc1
inactive: max response (KB-3-1) 2.15% and -9.06% | max response (NIH3T3 [1]) 1.34% and -18.5% | Potency (C33A) | Potency (CAOV3) | Potency (CASKI) | Potency (Es-2) | Potency (HeLa) | Potency (Hek293T [3]) | Potency (JEG-3) | Potency (OV90)

Oc1ccc2c3c1O[C@H]1[C@H](N(CCCl)CCCl)CC[C@@]4(O)[C@@H](C2)N(CC2CC2)CC[C@]314
inactive: outcome (KB-3-1) | outcome (NIH3T3 [1]) | outcome (NIH3T3 [2]) inactive [at 9.27 µM] | activity change, negative = cytotoxicity (C33A) 3.36% [at 11.6 µM] | activity change, negative = cytotoxicity (CAOV3) 11.9% [at 11.6 µM] | activity change, negative = cytotoxicity (CASKI) 18.4% [at 11.6 µM] | activity change, negative = cytotoxicity (Es-2) 3.95% [at 11.6 µM] | activity change, negative = cytotoxicity (HeLa) 1.82% [at 11.6 µM] | activity change, negative = cytotoxicity (Hek293T [3]) 0.845% [at 11.6 µM] | activity change, negative = cytotoxicity (JEG-3) -5.35% [at 11.6 µM] | activity change, negative = cytotoxicity (OV90) 0.162% [at 11.6 µM]

CC(=O)OC1CC(O)C(C)(C)C2CC(OC(C)=O)C3(C)C(CCC4(C)C(c5ccoc5)C(=O)C5OC543)C12C (configuration not stated)
inactive: max response (KB-3-1) 4.61% | outcome (NIH3T3 [1]) | outcome (NIH3T3 [2]) inactive [at 17.4 µM] | Potency (C33A) | Potency (CASKI) | Potency (Es-2) | Potency (HeLa) | Potency (Hek293T [3]) | Potency (JEG-3) | Potency (OV90)

CC(C)=C1CC[C@]23CO[C@H](C2)[C@@](O)(C(=O)O)CCC13 (some centres not stated)
inactive: max response (KB-3-1) 4.44% | max response (NIH3T3 [1]) 1.86% | outcome (HEK293T [4]) | Potency (C33A) | Potency (CASKI) | Potency (Es-2) | Potency (HeLa) | Potency (Hek293T [3]) | Potency (JEG-3) | Potency (OV90)

CCN1CC2(COC)C3[C@@H](OC)C4C1C3(C1C[C@]3(O)[C@H](OC(=O)c5ccccc5)C1[C@]4(OC(C)=O)[C@@H](O)[C@@H]3OC)[C@H](OC)C[C@H]2O (some centres not stated)
inactive: outcome (KB-3-1) | outcome (NIH3T3 [1]) | outcome (NIH3T3 [2]) | Potency (C33A) | Potency (CAOV3) | Potency (CASKI) | Potency (Es-2) | Potency (HeLa) | Potency (Hek293T [3]) | Potency (JEG-3) | Potency (OV90)

C/C=C(\C)C(=O)O[C@H]1[C@H](OC(C)=O)[C@]2(CO)[C@H](O)[C@H](O)[C@]3(C)C(=CCC4[C@@]5(C)CC[C@H](O[C@@H]6O[C@H](C(=O)O)[C@@H](O)[C@H](O[C@@H]7OC[C@H](O)[C@H](O[C@@H]8OC[C@H](O)[C@H](O)[C@H]8O)[C@H]7O)[C@H]6O[C@@H]6O[C@H](CO)[C@@H](O)[C@H](O)[C@H]6O)C(C)(C)C5CC[C@]43C)[C@@H]2CC1(C)C (some centres not stated)
inactive: outcome (KB-3-1) | outcome (NIH3T3 [1]) | outcome (HEK293T [4]) inactive [at 9.27 µM] | outcome (NIH3T3 [2]) inactive [at 9.27 µM] | activity change, negative = cytotoxicity (C33A) 0.756% [at 6.55 µM] | activity change, negative = cytotoxicity (CASKI) 13.6% [at 6.55 µM] | activity change, negative = cytotoxicity (Es-2) -0.471% [at 6.55 µM] | activity change, negative = cytotoxicity (HeLa) 10.9% [at 6.55 µM] | activity change, negative = cytotoxicity (Hek293T [3]) -2.46% [at 6.55 µM] | activity change, negative = cytotoxicity (JEG-3) -2.67% [at 6.55 µM] | activity change, negative = cytotoxicity (OV90) -10.1% [at 6.55 µM]

Reference: PubChem BioAssay (NCATS)
